Measured values published in PubChem BioAssay (Tox21).
“And” between values parts separate entries of the source, which are not always exact repeats. Equal values may be shown once. Inconclusive results are not listed. Some structures have more than one record in an assay (separate samples or runs), and their calls can disagree. The source made the active and inactive calls. Unless noted, calls come from the whole dose curve; as a rule, active = well fitted curve in the direction sought with a large enough effect in the repeat runs; inconclusive = weak or mixed curves; inactive = no such curve, though single readings can be large; an effect the other way counts as inactive or inconclusive.

Experiments:
[1] = A CellTox Green Cytotoxicity Assay to monitor cytotoxicity in HepG2 cells - 8 hour (AID 1224890); note: nearly all actives have a fitted effect of over 45% in size; note: potency is the fitted concentration of half-maximal effect
Method in brief: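 HepG2, 600 cells/well premixed w/ CellTox Green; 5 h settle, 37 C/5% CO2; pintool cpd add (DMSO); 37 C, 40 h; fluorescence read at 0, 8, 16, 24, 32, 40 h.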

[2] = qHTS assay to identify small molecule antagonists of the estrogen receptor alpha (ER-alpha) signaling pathway using the BG1 cell line in the presence of 0.1 nM 17-beta-estradiol - cell viability counter screen (AID 1259241); note: nearly all actives have a fitted effect of over 40% in size
Method in brief: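 Following 5 days in phenol red-free medium with charcoal-stripped serum, VM7Luc4E2 cells received test compounds alongside 0.1 nM 17beta-estradiol (final) at 37C for 22 hr. Live cells were then quantified via protease-substrate fluorescence.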

[3] = qHTS assay to identify small molecule antagonists of the androgen receptor (AR) signaling pathway using the MDA cell line in the presence of 0.5 nM R1881 - cell viability counter screen (AID 1259242); note: nearly all actives have a fitted effect of over 45% in size
Method in brief: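 Live-cell protease fluorescence, CellTiter-Fluor, 30 min at 37C. Cells: MDA-kb2, 3,000/well, preincubated 5 hr. Compounds plus 0.5 nM R1881 final, 16 hr, 37C, 0% CO2.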

[4] = target: Estrogen receptor (Homo sapiens) (UniProt P03372); assay: qHTS assay to identify small molecule antagonists of the estrogen receptor alpha (ER-alpha) signaling pathway using the BG1 cell line in the presence of 0.1 nM 17-beta-estradiol (AID 1259244); note: nearly all actives have a fitted effect of over 50% in size
Method in brief: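 Luminescence after ONE-Glo (30 min, room temperature) measured ERE-luciferase activity in VM7Luc4E2 cells treated 22 h with compound and 0.1 nM final 17beta-estradiol as stimulator.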

[5] = qHTS assay to identify small molecule HDAC inhibitors (AID 1259364);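 note: wild-type HCT-116 cells with endogenous class I/II HDAC activity; top concentration of the series differs between compounds; nearly all actives have a fitted effect of over 45% in size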
Method in brief: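 HCT-116 (wild type), 1,500 cells/well, overnight; compound 2 hr 37C 5% CO2; HDAC-Glo I/II reagent 30 min RT; luminescence readout.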

[6] = qHTS assay to identify small molecule HDAC inhibitors - cell viability counter screen (AID 1259365); note: series mostly up to about 92 µM; nearly all actives have a fitted effect of over 50% in size
Method in brief: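 HCT-116 wild-type, overnight attachment; 2hr drug exposure, 37C; CellTiter-Glo luminescent ATP readout after 30min RT.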

[7] = qHTS assay to identify small molecule agonists of the sonic hedgehog signaling (Shh) pathway - cell viability counter screen (AID 1259366); note: nearly all actives have a fitted effect of over 50% in size
Method in brief: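 Compounds in DMSO were pin-transferred onto 3T3 Gli1-Luc cells that had settled 4hr; plates then stood 24hr at 37C and 5% CO2. One hour before the end, CellTiter-Fluor was added and fluorescence recorded.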

[8] = qHTS assay to identify small molecule antagonists of the sonic hedgehog signaling (Shh) pathway - cell viability counter screen (AID 1259367); note: nearly all actives have a fitted effect of over 55% in size; note: potency is the fitted concentration of half-maximal effect
Method in brief: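 Conditioned medium drove Shh signaling in 3T3 Gli1-Luc cells exposed to compounds at 37C and 5% CO2. Viability was determined from CellTiter-Fluor fluorescence, with reagent incubated 1 hr after 23 hr of treatment.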

[9] = qHTS assay to identify small molecule phospholipidosis (PLD) inducers (AID 1259344; active = well fitted curve in the direction sought with a large enough effect; an effect the other way counts as inactive or inconclusive)
Method in brief: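 After 4 h attachment on collagen I, HepG2 cells were dosed with compound alongside LipidTOX Red, kept 24 h at 37 C, fixed, and imaged for lamellar phospholipid pits.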
% is set by controls: 0 for no effect and ±100 for the full control effect.

Chain of Estrogen receptor (Homo sapiens) (P03372 whole entry, looked up): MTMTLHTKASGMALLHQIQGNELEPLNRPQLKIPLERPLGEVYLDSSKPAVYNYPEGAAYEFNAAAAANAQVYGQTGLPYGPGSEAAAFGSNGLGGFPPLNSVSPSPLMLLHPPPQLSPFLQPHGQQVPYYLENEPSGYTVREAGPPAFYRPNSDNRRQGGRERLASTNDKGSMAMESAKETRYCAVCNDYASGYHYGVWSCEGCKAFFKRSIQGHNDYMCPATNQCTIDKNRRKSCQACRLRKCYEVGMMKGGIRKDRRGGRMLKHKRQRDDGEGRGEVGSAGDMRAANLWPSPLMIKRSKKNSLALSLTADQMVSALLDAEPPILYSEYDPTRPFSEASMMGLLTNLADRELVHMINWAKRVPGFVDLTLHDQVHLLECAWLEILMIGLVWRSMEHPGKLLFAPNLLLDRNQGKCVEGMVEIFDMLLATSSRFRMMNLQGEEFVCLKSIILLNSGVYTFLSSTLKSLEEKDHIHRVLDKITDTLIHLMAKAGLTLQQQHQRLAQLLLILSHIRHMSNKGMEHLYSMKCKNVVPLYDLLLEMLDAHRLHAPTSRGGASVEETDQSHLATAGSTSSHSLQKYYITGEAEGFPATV

CCO[Si](CCC1CCC2OC2C1)(OCC)OCC (centres undefined)
inactive: Potency [1] | outcome [2] | Potency [3] | outcome [4] | Potency [5] | outcome [6] | Potency [7] | Potency [8]

CC(=O)OCC(=O)[C@@]1(O)CC[C@H]2[C@@H]3CCC4=CC(=O)CC[C@]4(C)[C@H]3C(=O)C[C@@]21C
inactive: Potency [1] | outcome [2] | Potency [3] | outcome [4] | Potency [9] | outcome [6] | Potency [7] | Potency [8]

OCCOc1ccc(OCCO)cc1
inactive: Potency [1] | outcome [2] | Potency [3] | outcome [4] | Potency [5] | outcome [6] | Potency [7] | Potency [8]

O=c1n(CCO)c(=O)n(CCO)c(=O)n1CCO
inactive and 38.9 µM (active): Potency [1]
inactive: outcome [2] | Potency [3] | outcome [4] | Potency [5] | outcome [6] | Potency [7]
inactive and 54.5 µM (active): Potency [8]

COc1ccc2c(c1)CCCC2=O
inactive: Potency [1] | outcome [2] | Potency [3] | outcome [4] | Potency [5] | outcome [6] | Potency [7] | Potency [8]

COc1ccccc1OCC(O)CN1CCN(CC(=O)Nc2c(C)cccc2C)CC1 (centres undefined)
inactive: Potency [1] | outcome [2] | Potency [3] | outcome [4] | Potency [9] | outcome [6] | Potency [7] | Potency [8]

CCCc1cc(C(N)=S)ccn1
inactive: Potency [1] | outcome [2] | Potency [3] | outcome [4] | Potency [9] | outcome [6] | Potency [7] | Potency [8]

C[C@](N)(Cc1ccc(O)cc1)C(=O)O
inactive: cytotoxicity increase [1] -1.36% [at 6.97 µM] | activity change, negative = cytotoxicity [2] 0.275% [at 8.39 µM] | viability change, negative = cytotoxic [3] 2.64% [at 8.39 µM] | activity change, negative = inhibition [4] -5.6% [at 8.39 µM] | Potency [9] | activity change, negative = cytotoxicity [6] -1.98% [at 8.39 µM] | viability change, negative = cytotoxic [7] 4.48% [at 8.39 µM] | viability change, negative = cytotoxic [8] 4.1% [at 8.39 µM]

CCOC(=O)c1cccc(N)c1
inactive: Potency [1] | outcome [2] | Potency [3] | outcome [4] | Potency [9] | outcome [6] | Potency [7] | Potency [8]

Nc1ccc(S(=O)(=O)Nc2ccnn2-c2ccccc2)cc1
inactive: cytotoxicity increase [1] 0.943% [at 15.8 µM] | activity change, negative = cytotoxicity [2] 0.0467% [at 19 µM] | viability change, negative = cytotoxic [3] 0.287% [at 19 µM] | activity change, negative = inhibition [4] 0.724% [at 19 µM] | Potency [9] | activity change, negative = cytotoxicity [6] 2.68% [at 19 µM] | viability change, negative = cytotoxic [7] 10.6% [at 19 µM] | Potency [8]

CCC(=O)OC(C)c1ccccc1 (centres undefined)
inactive: Potency [1] | outcome [2] | Potency [3] | outcome [4] | Potency [5] | outcome [6] | Potency [7] | Potency [8]

N[C@H]1CN(c2c(F)cc3c(=O)c(C(=O)O)cn(C4C[C@H]4F)c3c2Cl)CC12CC2 (some centres undefined)
inactive: Potency [1] | outcome [2] | Potency [3] | outcome [4] | Potency [9] | Potency [5] | outcome [6] | Potency [7] | Potency [8]

c1ccc([C@H]2CN3CCSC3=N2)cc1
inactive: Potency [1] | outcome [2] | Potency [3] | outcome [4] | Potency [9] | outcome [6] | Potency [7] | Potency [8]

C=CCCCCCCCCC=O
inactive: Potency [1] | outcome [2] | Potency [3] | outcome [4] | Potency [5] | outcome [6] | Potency [7] | Potency [8]

CCCCCOC(=O)CCCCC
inactive: Potency [1] | outcome [2] | Potency [3] | outcome [4] | Potency [5] | outcome [6] | Potency [7] | Potency [8]

Nc1cc(=O)[nH]c(N)n1
inactive: Potency [1] | outcome [2] | Potency [3] | outcome [4] | PLD induction [9] 1.63% [at 7.66 µM] | Potency [5] | outcome [6] | Potency [7] | Potency [8]

N=C(N)c1ccc(OCCCOc2ccc(C(=N)N)cc2)cc1
inactive: Potency [1] | outcome [2] | Potency [3] | outcome [4] | PLD induction [9] -2.77% [at 0.306 µM] | outcome [6] | Potency [7] | Potency [8]

Cc1cccc(C)c1NC(=O)C(C)N (centres undefined)
inactive: outcome [2] | Potency [3] | outcome [4] | Potency [9] | outcome [6] | Potency [7] | Potency [8]
active: Potency [1] 21.3 µM

CCCCC(CC)COC(=O)c1ccccc1O (centres undefined)
inactive: Potency [1] | outcome [2] | Potency [3] | outcome [4] | Potency [9] | outcome [6] | Potency [7] | Potency [8]
